This is an account of results in PubChem BioAssay (NCATS).

Results filed as inconclusive are left out. Where a call stands in place of a potency, no number is given. The source made the active and inactive calls. Calls come from the whole dose curve; as a rule, active = well fitted curve in the direction sought with a large enough effect; inconclusive = small, poorly fitted or top-dose-only effect, or another doubt; inactive = no such curve, though single readings can be large; an effect the other way counts as inactive or inconclusive.

The subject of the first test is Zika virus NS2B-NS3 protease (unlinked). As to the kind of experiment: Optimization of GU AMC qHTS for Zika virus inhibitors: Unlinked NS2B-NS3 protease assay (AID 1347151). Note: nearly all actives have a fitted effect of over 80% in size. Note: potency is the fitted concentration of half-maximal effect. As to conditions: recombinant ZIKV NS2B-NS3 protease, fluorogenic AMC substrate; series mostly up to 52.5 µM. A digest of the protocol: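 In this qHTS, compounds acted on 25 nM unlinked Zika NS2B–NS3 in pH 8.0 Tris/Tween buffer. Cleavage of an AMC peptide ran 15 min at room temperature, to about 20% conversion.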
(In general: qHTS replaces the single test concentration by a dilution series.)
For the compound `c1ccc2c(c1)OCC(C1=NCCN1)O2` (stereo unspecified), the Potency entry was “inactive”.
The same measure, in the same setting: for `Cc1cccc(C)c1NC(=O)CN1CCCC1=O` the value was “inactive”; for `Cc1ccc(S(=O)(=O)N[C@@H](CCCCN)C(=O)CCl)cc1`, “inactive”.
On the same count and under the same terms, for `Cc1cccc(C)c1NC1=NCCCS1` the value was “inactive”; for `NCC1(CC(=O)O)CCCCC1`, “inactive”.
On to `Nc1ccncc1`, for which the Potency entry is “inactive”.
Still for that read-out and setting: for `CC(=O)[C@H]1CC[C@H]2[C@@H]3CC[C@H]4C[C@H](O)CC[C@]4(C)[C@H]3C(=O)C[C@]12C` the value was “inactive”.
On to `NCC(CC(=O)O)c1ccc(Cl)cc1` (stereo unspecified), for which the Potency result was “inactive”.
Still for that read-out and setting: for `CC[C@@H](CO)NC(=O)[C@@H]1C=C2c3cccc4[nH]cc(c34)C[C@H]2N(C)C1` the value was 23.8 µM (active); for `CCC1(C2=NCCN2)Cc2ccccc2O1` (stereo unspecified), “inactive”.
On the same count and under the same terms, for `O=c1[nH]c2ccccc2n1CCCN1CCC(n2c(=O)[nH]c3cc(Cl)ccc32)CC1` the value was “inactive”; for `c1ccc(C2CC2)c(OCC2=NCCN2)c1`, “inactive”; for `COc1ccc(C(CN(C)C)C2(O)CCCCC2)cc1` (stereo unspecified), “inactive”.
Still for that read-out and setting: for `O=C1NCN(c2ccccc2)C12CCN(CC1COc3ccccc3O1)CC2` (stereo unspecified) the value was “inactive”; for `CC(CCc1ccccc1)NC(C)C(O)c1ccc(O)cc1` (stereo unspecified), “inactive”.
Consider `C[C@@H]1O[C@@H](O[C@H]2C[C@@H](O)[C@]3(CO)[C@H]4[C@H](O)C[C@]5(C)[C@@H](C6=CC(=O)OC6)CC[C@]5(O)[C@@H]4CC[C@]3(O)C2)[C@H](O)[C@H](O)[C@H]1O`, for which the Potency entry was “inactive”.
On the same count and under the same terms, for `NN=C(N)N` the value was “inactive”; for `C[C@H]1O[C@@H](O[C@H]2[C@@H](O)C[C@H](O[C@H]3[C@@H](O)C[C@H](O[C@H]4CC[C@@]5(C)[C@H](CC[C@@H]6[C@@H]5CC[C@]5(C)[C@@H](C7=CC(=O)OC7)CC[C@]65O)C4)O[C@@H]3C)O[C@@H]2C)C[C@H](O)[C@@H]1O`, “inactive”.
Still for that read-out and setting: for `CNCC(O)c1ccc(O)cc1` (stereo unspecified) the value was “inactive”.
Turning to `CC(=O)[C@H]1CC[C@H]2[C@@H]3CC[C@H]4C[C@](C)(O)CC[C@]4(C)[C@H]3CC[C@]12C`, the Potency result is “inactive”.
Still for that read-out and setting: for `NCC(O)c1ccc(O)cc1` (stereo unspecified) the value was “inactive”.
The same measure, in the same setting: for `O=c1[nH]c2ccccc2n1C1CCN(CCCC(c2ccc(F)cc2)c2ccc(F)cc2)CC1` the value was “inactive”.

Another test relates to Zika virus NS2B-NS3 protease. Briefly: Primary screen GU AMC qHTS for Zika virus inhibitors (AID 1347154). Note: nearly all actives have a fitted effect of over 70% in size. As to conditions: Zika NS2B-NS3 unlinked protease, AMC fluorogenic substrate; series mostly up to 54.1 µM. Put shortly:
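Fluorogenic AMC-substrate cleavage by noncovalent NS2B-NS3 protease complex (25 nM, pH 8.0 Tris buffer with Tween 20) followed for 15 minutes at room temperature (~20% conversion). Percent inhibition from ex340/em450 signal change, fitted by 4-parameter Hill equation.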
In the case of `C[C@@H]1[C@@H](CC(C[C@H]2O[C@@H]3O[C@]4(C)CC[C@@H]5[C@H](C)CC[C@@H]([C@H]2C)[C@@]35OO4)C[S+](=O)([O-])c2ccc(COC(=O)N(C)C)cc2)O[C@@H]2O[C@]3(C)CC[C@H]4[C@H](C)CC[C@@H]1[C@@]24OO3` (stereo partly specified), the Potency result was “inactive”.
For the compound `c1ccc2c(c1)OCC(C1=NCCN1)O2` (stereo unspecified), the Potency entry is “inactive”.
Same read-out and setting: for `Cc1cccc(C)c1NC(=O)CN1CCCC1=O` the value was “inactive”; for `Cc1ccc(S(=O)(=O)N[C@@H](CCCCN)C(=O)CCl)cc1`, “inactive”.
Regarding `Cc1cccc(C)c1NC1=NCCCS1`, the Potency result was “inactive”.
The same measure, in the same setting: for `NCC1(CC(=O)O)CCCCC1` the value was “inactive”; for `Nc1ccncc1`, “inactive”; for `Cn1cc(C2=C(c3cn(C4CCN(Cc5ccccn5)CC4)c4ccccc34)C(=O)NC2=O)c2ccccc21`, “inactive”.
Take `CC(=O)[C@H]1CC[C@H]2[C@@H]3CC[C@H]4C[C@H](O)CC[C@]4(C)[C@H]3C(=O)C[C@]12C`: the Potency result is “inactive”.
In the case of `NCC(CC(=O)O)c1ccc(Cl)cc1` (stereo unspecified), the activity change, negative = inhibition is -12.9% [at 0.59 µM] (inactive).
As to `CC(C)CC(N(C)C)C1(c2ccc(Cl)cc2)CCC1` (stereo unspecified), the Potency entry was “inactive”.
In the case of `CCC1(C2=NCCN2)Cc2ccccc2O1` (stereo unspecified), the Potency entry was “inactive”.
In the case of `Cn1c(CCCC(=O)O)nc2cc(N(CCCl)CCCl)ccc21`, the Potency entry was “inactive”.
`O=c1[nH]c2ccccc2n1CCCN1CCC(n2c(=O)[nH]c3cc(Cl)ccc32)CC1`: the Potency result is “inactive”.
Regarding `c1ccc(C2CC2)c(OCC2=NCCN2)c1`, the Potency entry was “inactive”.
Consider `COc1ccc(C(CN(C)C)C2(O)CCCCC2)cc1` (stereo unspecified), for which the Potency entry is “inactive”.
For the compound `O=P1(NCCCl)OCCCN1CCCl` (stereo unspecified), the Potency entry was “inactive”.
Same read-out and setting: for `O=C1NCN(c2ccccc2)C12CCN(CC1COc3ccccc3O1)CC2` (stereo unspecified) the value was “inactive”.
The same measure, in the same setting: for `COC[C@@H](NC(C)=O)C(=O)NCc1ccccc1` the value was “inactive”.
For `C=C(C)[C@H]1Cc2c(ccc3c2O[C@@H]2COc4cc(OC)c(OC)cc4[C@@H]2C3=O)O1`, the Potency entry is “inactive”.
Take `CC(CCc1ccccc1)NC(C)C(O)c1ccc(O)cc1` (stereo unspecified): the Potency result is “inactive”.
As for `C[C@@H]1O[C@@H](O[C@H]2C[C@@H](O)[C@]3(CO)[C@H]4[C@H](O)C[C@]5(C)[C@@H](C6=CC(=O)OC6)CC[C@]5(O)[C@@H]4CC[C@]3(O)C2)[C@H](O)[C@H](O)[C@H]1O`, the Potency result is “inactive”.
Still for that read-out and setting: for `NN=C(N)N` the value was “inactive”; for `C[C@H]1O[C@@H](O[C@H]2[C@@H](O)C[C@H](O[C@H]3[C@@H](O)C[C@H](O[C@H]4CC[C@@]5(C)[C@H](CC[C@@H]6[C@@H]5CC[C@]5(C)[C@@H](C7=CC(=O)OC7)CC[C@]65O)C4)O[C@@H]3C)O[C@@H]2C)C[C@H](O)[C@@H]1O`, “inactive”.
